From PubChem BioAssay AID588742 (Southern Research Specialized Biocontainment Screening …, 2011)
Out of some 1,800 compounds screened, about 410 (23%) were called active. Not all results are given here. Measured potencies and affinities stand elsewhere. Unmarked numbers belong to inactive results. How the calls were made is not given here.

assay: viability of Vero cells under compound – cytotoxicity control for flavivirus capping enzyme inhibitors (AID 588742); conditions: cytotoxicity counter-screen; series mostly up to 40 µM; viability: at the top concentration

Compound | viability [%]
O=C1C(Cl)=C(N2CCN(Cc3ccccc3)CC2)C(=O)N1c1ccccc1 | 96.7
CC(=O)Oc1oc(-c2ccccc2)nc1C=Nc1ccccc1 | 93
COc1cc(C(=O)Nc2scc(-c3ccc(Br)cc3)c2C(=O)O)cc(OC)c1OC | 92
Cc1ccc(SCc2[nH]nc3c2C(c2ccco2)C(C#N)=C(N)O3)cc1 (stereo not given) | 97
Nc1cccc2c1C(=O)N(C(=O)/C=C/c1cccc(F)c1)C2=O | 102
O=[N+]([O-])c1ccc(O)c(C=Nc2ccc3c(c2)OCO3)c1 | 83.4
Cc1cc(O)c(C(C)C)cc1N=Cc1cc([N+](=O)[O-])ccc1O | 105
CC[N+]1(CC)CC2CCC(C)(C1)C2(C)C (stereo not given) | 103
CCCn1c(C)cc(-c2csc(N)n2)c1C | 93.8
O=[N+]([O-])c1c(Nc2ccccc2O)cc(Cl)c2nonc12 | 85.5
O=C(O)c1cc(Nc2cc(Cl)c3nonc3c2[N+](=O)[O-])ccc1O | 106
O=[N+]([O-])c1ccc(O)c(Nc2c([N+](=O)[O-])ccc3nonc23)c1 | 90.6
O=C(O)c1ccc(Nc2cc(Cl)c3nonc3c2[N+](=O)[O-])cc1 | 96.6
O=C(O)c1cccc(Nc2cc(Cl)c3nonc3c2[N+](=O)[O-])c1 | 99.5
Cc1ccc(/C=N/c2sc3c(c2C#N)CCC3)s1 | 99.6
COc1cc(C2C(C#N)=C(N)N(c3cccnc3)C3=C2C(=O)CCC3)ccc1O (stereo not given) | 101
CCCCCc1c2c(cc(O)c1C(=O)O)OC(=O)c1cc(C(=O)CCCC)c(OC)cc1O2 | 103
COC(=O)Cc1ccc(NC(=S)Nc2ccc(N3CCOCC3)cc2)cc1 | 103
COc1cc(/C=C2/C(=O)NN(c3cccc(C)c3)C2=O)ccc1OC(=O)c1ccco1 | 99.3
CCC(C)NC(=O)c1ccc(N2CCC3(CC2)OCCO3)c([N+](=O)[O-])c1 (stereo not given) | 95.6
CC(C)NC(=O)Cn1cc(S(=O)(=O)N2CCCC2)c(S(=O)(=O)N2CCCC2)c1 | 96.5
CC(=O)Nc1ccc(C2=NNC(=NCC3CCCO3)SC2)cc1 (stereo not given) | 102
O=C(O)CN1C(=O)/C(=C\c2cc(Br)ccc2OCc2ccc([N+](=O)[O-])cc2)SC1=S | 96.9
COc1ccc(-c2csc(/C(C#N)=C(\O)CSc3nccn3C)n2)cc1OC | 102
CCOc1ccc(C(c2c(O)nc(SC)n(C)c2=O)c2c(O)nc(SC)n(C)c2=O)cc1 | 100

Compound | viability [%]
COC(=O)C1=C(C(=O)OC)C(c2cc(Br)ccc2O)c2sc(=O)[nH]c2S1 (stereo not given) | 110
Cc1ccc(-c2c(C(=O)N/N=C/c3ccncc3)nnn2-c2nonc2N)cc1 | 89.8
COc1ccc(Cc2c(O)nc(SC)n(C(C)=O)c2=O)cc1 | 104
O=C(O)CN1C(=O)/C(=C\c2cccc(OCc3ccccc3)c2)SC1=S | 93.8
O=C(CC(c1ccccc1)c1ccccc1O)N1CCCC1 (stereo not given) | 98.5
O=C(O)c1ccc2c(c1Nc1ccccc1)C(=O)c1ccccc1C2=O | 85.9
Cc1sc(C(C2C(=O)CC(C)(C)CC2=O)C2C(=O)CC(C)(C)CC2=O)cc1[N+](=O)[O-] | 100
O=C(O)c1cccc(NS(=O)(=O)c2ccc(-c3ccc(S(=O)(=O)Nc4cccc(C(=O)O)c4)cc3)cc2)c1 | 98
CCc1ccc(S(=O)(=O)ON2C(=O)c3ccccc3C2=O)cc1 | 98.7
O=C(c1ccccc1NS(=O)(=O)c1ccc([N+](=O)[O-])cc1[N+](=O)[O-])N1O[C@@H]2C=C[C@H]1C2 | 87.8
CCOc1ccc2c(c1)n([O-])c1c([n+]2=O)CCCC1 | 102
COc1cc(C(=O)NC(C(=O)Nc2cccc(C(C)=O)c2)C(C)C)cc(OC)c1OC (stereo not given) | 90.7
Cc1nn(CCc2nc(-c3ccco3)cs2)c2[nH]c(=O)cc(C(F)(F)F)c12 | 89.7
C/C(=N\Nc1cccc(C(=O)O)c1)c1ccc(Cl)s1 | 91.2
COC1=C(Br)C(=O)c2ncccc2C1=O | 95.4
CC(C)c1ccc(NC(=O)COC(=O)CSc2nnc(N)s2)cc1 | 90.8
CC(/C=C1\SC(=S)N(c2ccc(C(=O)O)cc2)C1=O)=C\c1ccccc1 | 92.8
CN(C)c1cc(N/N=C\c2ccccc2)nc(N(C)C)n1 | 82.2
COc1ccc(OC)c2c(C)cc(N3CCCCCC3)nc12 | 81.7
O=C(O)CN1C(=O)/C(=C\c2cc(Br)ccc2OCc2ccccc2F)SC1=S | 93.8
COc1cccc(CNC(=O)c2cccnc2Sc2ccc(C)cc2C)c1 | 95.1
O=C(CCN1C(=O)S/C(=C\c2ccccc2)C1=O)Nc1ccc(S(=O)(=O)Nc2nccs2)cc1 | 101
CCS(=O)(=O)c1nc(S(=O)(=O)c2ccc(Cl)cc2)c(NCCCN2CCCC2=O)s1 | 103
[O-][n+]1c2ccccc2[n+]([O-])c2cc(O)ccc21 | 87.3
CC(C)c1cccc(-c2ccc3c(c2)S(=O)(=O)c2cccc(C(=O)O)c2C3=O)c1 | 95.7
